Reference: PubChem BioAssay AID1347383 (Zoeller Lab, School of Medicine, Boston University, 2020)
Activity calls are given as the source filed them.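 The calls were made as follows: active = cell survival after UV exposure 2 SD above solvent-only control wells at 10 µM, confirmed on one or two repeats; inactive = the rest.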

Assay: protection of CHO cells from pyrene-fatty acid UV killing, primary screen, phospholipid biosynthesis inhibitor project, ZR-82 cells, Analyticon library, screen 2 (AID 1347383);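 also: survival reflects blocked phospholipid synthesis cutting uptake of the phototoxic fatty acid; compound and fatty acid exposure 3 h then viability read next day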
Settings: ZR-82 CHO cells, CellTiter Blue, at 10 µM; peroxisome-deficient CHO-K1 variant, with DGAT-1, DGAT-2 and ACAT inhibitors unless noted

Row | SMILES | outcome
1 | CN1C(=O)c2ccccc2NC(=O)[C@]12O[C@@H]2c1ccccc1 | inactive
2 | CC(=O)O[C@H]1C(=O)[C@]2(C)C(O)C[C@H]3OC[C@@]3(OC(C)=O)[C@H]2[C@H](OC(=O)c2ccccc2)[C@]2(O)C[C@H](O)C(C)=C1C2(C)C (stereo partly drawn) | inactive
3 | COc1ccc(C23CCC(=O)C=C2N(C)CC3)cc1OC (stereo not drawn) | inactive
4 | CC(C)=CCOc1c2occc2cc2ccc(=O)oc12 | inactive [setting not given]
5 | CC1=CC2/C=C(\C)CCC(O)C(O)/C=C/C(=O)C23C(=O)NC(CC(C)C)C3C1C (stereo not drawn) | inactive
6 | C[C@@]1(CO)[C@H](O)CC[C@@]2(C)[C@H]1CC[C@H]1C[C@@H]3C[C@@]12CC[C@]3(O)CO | inactive [setting not given]
7 | C=CC(C)(C)c1cc2c(O)c3c(c(C(C)(C)C=C)c2oc1=O)OC(C)(C)C=C3 | inactive
8 | CO[C@@H]1[C@H](O)[C@@H](O[C@@H]2C[C@H]3CC[C@@H]4C(CC[C@]5(C)[C@@H](C6=CC(=O)OC6)CC[C@]45O)[C@@]3(C)[C@H](O)C2)O[C@H](C)[C@@H]1O (stereo partly drawn) | inactive
9 | CC(=O)NCCc1c[nH]c2ccccc12 | inactive [setting not given]
10 | C=C1C(=O)CC2OC2(C)CC2OC(=O)C(=C)C2C(O)C1OC(=O)/C(C)=C\C (stereo not drawn) | inactive
11 | CCCCCCCCCCCCCCCc1cccc(O)c1O | inactive
12 | CCC1CN2CCC3(C(=O)Nc4cccc(O)c43)C2CC1/C(=C/OC)C(=O)OC (stereo not drawn) | inactive
13 | CO[C@H]1[C@H](O)[C@H](O[C@H]2CC[C@]3(C=O)C4CC[C@]5(C)[C@H](C6=CC(=O)OC6)CC[C@]5(O)C4CC[C@@H]3C2)O[C@@H](C)[C@@H]1O (stereo partly drawn) | inactive
